In PubChem BioAssay (Tox21):
Results filed as inconclusive are left out. Entries that show only a call come without a potency. Calls of active or inactive are those of the source. Unless noted, the call rests on the fitted dose curve.

target: Progesterone receptor (Homo sapiens) (UniProt P06401); test: qHTS assay to identify small molecule agonists of the progesterone receptor (PR) signaling pathway (AID 1346784); conditions: PR-UAS-bla HEK293T, beta-lactamase FRET ratio, 16 h; series mostly up to 92.4 µM; further: nearly all actives have a fitted effect of over 30% in size
How it was run: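 PR-UAS-bla HEK 293T cells carrying a UAS-driven beta-lactamase reporter were seeded in medium with 2% charcoal-stripped FBS, preincubated 6 hr at 37C, then exposed to compounds in DMSO for 16 hr; agonism was read by LiveBLAzer B/G FRET fluorescence.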
Potency means the concentration at half of the fitted maximal effect.

Chain of Progesterone receptor (Homo sapiens) (P06401 whole entry, looked up): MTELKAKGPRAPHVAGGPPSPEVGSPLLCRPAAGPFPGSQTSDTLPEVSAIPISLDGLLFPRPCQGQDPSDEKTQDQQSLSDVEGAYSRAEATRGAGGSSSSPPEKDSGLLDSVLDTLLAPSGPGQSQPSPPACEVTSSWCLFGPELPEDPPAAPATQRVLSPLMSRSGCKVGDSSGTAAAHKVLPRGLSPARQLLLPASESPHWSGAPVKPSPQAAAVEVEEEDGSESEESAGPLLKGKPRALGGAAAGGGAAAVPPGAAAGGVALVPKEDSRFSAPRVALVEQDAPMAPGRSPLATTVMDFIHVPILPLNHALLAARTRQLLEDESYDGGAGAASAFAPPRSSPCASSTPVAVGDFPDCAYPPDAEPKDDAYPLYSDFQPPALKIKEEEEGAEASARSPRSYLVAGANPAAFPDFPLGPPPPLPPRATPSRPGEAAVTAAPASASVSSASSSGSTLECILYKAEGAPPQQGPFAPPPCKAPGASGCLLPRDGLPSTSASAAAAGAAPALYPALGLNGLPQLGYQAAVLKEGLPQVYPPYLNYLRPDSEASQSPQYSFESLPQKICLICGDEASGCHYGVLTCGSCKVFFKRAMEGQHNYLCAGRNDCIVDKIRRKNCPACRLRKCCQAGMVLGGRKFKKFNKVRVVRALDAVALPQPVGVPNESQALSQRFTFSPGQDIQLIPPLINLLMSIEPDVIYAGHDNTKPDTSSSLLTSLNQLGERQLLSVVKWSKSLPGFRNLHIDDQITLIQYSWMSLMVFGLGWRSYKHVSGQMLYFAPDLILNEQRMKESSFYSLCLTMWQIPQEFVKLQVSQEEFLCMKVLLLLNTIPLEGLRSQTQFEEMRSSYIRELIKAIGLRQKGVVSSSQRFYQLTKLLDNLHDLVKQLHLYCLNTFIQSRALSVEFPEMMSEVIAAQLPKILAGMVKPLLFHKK

Row | SMILES | Potency
1 | Cc1nc2ccccn2c(=O)c1CCN1CCC(C(=O)c2ccc(F)cc2)CC1 | inactive
2 | COc1ccc(C(=O)c2cccc(O)c2)c(OC)c1 | inactive
3 | O=C(CCCN1CCN(c2ccc(F)cc2)CC1)NC1c2ccccc2CSc2ccccc21 (configuration not stated) | inactive
4 | C=CCOC(=O)/C=C\C(=O)OCC=C | inactive
5 | O=C(CS)OCCOC(=O)CS | inactive
6 | Cc1oc(C)c(C(=O)Nc2ccccc2)c1C | inactive
7 | COCc1c(C(C)C)nc(C(C)C)c(/C=C/[C@@H](O)C[C@@H](O)CC(=O)O)c1-c1ccc(F)cc1 | inactive
8 | O=C(CCCCCCC(=O)Nc1ccccc1)NO | inactive
9 | CCOC(=O)N1CCC(n2c(=O)[nH]c3cc(Cl)ccc32)CC1 | inactive
10 | Nc1ccc(C(=O)OCCCOC(=O)c2ccc(N)cc2)cc1 | inactive
11 | CCCCCCCCCCCC(=O)[O][Sn]([CH2]CCC)([CH2]CCC)[O]C(=O)CCCCCCCCCCC | inactive
12 | C[C@]12CCC(=O)C=C1C=C[C@@H]1[C@@H]2CC[C@@]2(C)[C@H]1CC[C@@]21CCC(=O)O1 | 1.68 µM (active)
13 | N#C/C(=C1/SC[C@@H](c2ccc(Cl)cc2Cl)S1)n1ccnc1 | inactive
14 | NC(=O)Nc1ccc(Cl)c(Cl)c1 | inactive
15 | O=C(OCCOCCO)c1ccccc1Nc1cccc(C(F)(F)F)c1 | inactive
16 | CCOC(=O)[C@@H](C)Oc1ccc(Oc2nc3ccc(Cl)cc3o2)cc1 | inactive
17 | CN(C)CCOC1=Cc2ccccc2Sc2ccc(Cl)cc21 | inactive
18 | C/C=C/C=C/CCCCCCCO | inactive
19 | CCCCC/C(=C\c1ccccc1)CO | inactive
20 | OC(CCCN1CCCCC1)(c1ccccc1)c1ccccc1 | inactive
21 | CCCOc1ccc(S(=O)(=O)N2CCN(CC)CC2)cc1-c1nc2c(CC)n(Cc3ccccn3)nc2c(=O)[nH]1 | inactive
22 | CC1CC(=O)NN=C1c1ccc(NCC(C)(C)NCC(O)COc2cc(Cl)ccc2C#N)cc1 (configuration not stated) | inactive
23 | O=C(Nc1ccc([N+](=O)[O-])cc1)Nc1ccc([N+](=O)[O-])cc1 | inactive
24 | NC(=O)N(O)[C@@H]1C=C[C@H](Oc2cccc(Oc3ccc(F)cc3)c2)C1 | inactive
25 | COc1cc2c(N3CCN(C(=O)Nc4ccc(OC(C)C)cc4)CC3)ncnc2cc1OCCCN1CCCCC1 | inactive
26 | CCCC1C(CC)=CC(CC)=CN1c1ccccc1 (configuration not stated) | inactive
27 | Cc1ccc(S)cc1 | inactive
28 | CCCCCCCC/C=C\CCCCCCCC(=O)OC(CO)CO | inactive
29 | O=C(CCCN1CCC(O)(c2ccc(Br)cc2)CC1)c1ccc(F)cc1 | inactive
30 | CCc1c2c(nc3ccc(OC(=O)N4CCC(N5CCCCC5)CC4)cc13)-c1cc3c(c(=O)n1C2)COC(=O)[C@]3(O)CC | inactive

target: Progesterone receptor (Homo sapiens) (UniProt P06401); test: qHTS assay to identify small molecule antagonists of the progesterone receptor (PR) signaling pathway (AID 1346795; active means well fitted inhibition curve with a large enough effect in the signal ratio in the repeat runs, not every such curve was filed as active; the % refers to the signal ratio); conditions: PR-UAS-bla HEK293T, beta-lactamase FRET ratio, 16 h; series mostly up to 92.4 µM
How it was run: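 PR-UAS-bla HEK293T cells carrying a UAS-driven beta-lactamase reporter were plated in medium with 2% charcoal-stripped FBS and rested 6 hr at 37C. Compounds were added with 1 nM R5020 (final) for 16 hr, then FRET substrate loaded 2 hr at room temperature.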

Row | SMILES | Potency
31 | Cc1nc2ccccn2c(=O)c1CCN1CCC(C(=O)c2ccc(F)cc2)CC1 | inactive
32 | CCCCC(=O)O[C@]1(C(=O)CO)[C@@H](C)C[C@H]2[C@@H]3CCC4=CC(=O)C=C[C@]4(C)[C@@]3(F)[C@@H](O)C[C@@]21C | inactive
33 | C=CCOC(=O)/C=C\C(=O)OCC=C | inactive
34 | O=C(CS)OCCOC(=O)CS | inactive
35 | C[C@@H]1C[C@H]2[C@@H]3CCC4=CC(=O)C=C[C@]4(C)[C@@]3(F)[C@@H](O)C[C@]2(C)[C@H]1C(=O)CO | inactive
36 | COCCOC(=O)C1=C(C)NC(C)=C(C(=O)OC/C=C/c2ccccc2)C1c1cccc([N+](=O)[O-])c1 (configuration not stated) | 4.22 µM (active)
37 | CCCCCCCCCCCC(=O)[O][Sn]([CH2]CCC)([CH2]CCC)[O]C(=O)CCCCCCCCCCC | inactive
38 | CC(=O)Oc1ccc(C(=C2CCCCC2)c2ccc(OC(C)=O)cc2)cc1 | 13.3 µM (active)
39 | O=C(OCCOCCO)c1ccccc1Nc1cccc(C(F)(F)F)c1 | 18.8 µM (active)
40 | OC(CCCN1CCCCC1)(c1ccccc1)c1ccccc1 | inactive
41 | CC1CC(=O)NN=C1c1ccc(NCC(C)(C)NCC(O)COc2cc(Cl)ccc2C#N)cc1 (configuration not stated) | inactive
42 | O=C(Nc1ccc([N+](=O)[O-])cc1)Nc1ccc([N+](=O)[O-])cc1 | inactive
43 | COc1cc2c(N3CCN(C(=O)Nc4ccc(OC(C)C)cc4)CC3)ncnc2cc1OCCCN1CCCCC1 | inactive
44 | CCCC1C(CC)=CC(CC)=CN1c1ccccc1 (configuration not stated) | 27.3 µM (active)
45 | Cc1ccc(S)cc1 | inactive
46 | CCCCCCCC/C=C\CCCCCCCC(=O)OC(CO)CO | inactive
47 | CCc1c2c(nc3ccc(OC(=O)N4CCC(N5CCCCC5)CC4)cc13)-c1cc3c(c(=O)n1C2)COC(=O)[C@]3(O)CC | inactive
48 | CC1(C)C2=CCCC(C)(C)[C@]23CC[C@H]1C3 | inactive

tested on: not listed separately; test: qHTS assay to identify small molecule antagonists of the progesterone receptor (PR) signaling pathway - cell viability counter screen (AID 1346798; active means well fitted cell-killing curve with a large enough effect in the repeat runs; further: nearly all actives have a fitted effect of over 50% in size); conditions: PR-UAS-bla HEK293T viability, CellTiter-Glo luminescence, 16 h; series mostly up to 92.4 µM
How it was run: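 PR-UAS-bla HEK293T cells in medium with 2% charcoal-stripped FBS were treated with compounds plus R5020 for 16 hr at 37C. Cell viability was then read by CellTiter-Glo luminescence after 30 min at room temperature in the same wells.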

Row | SMILES | Potency
49 | Cc1nc2ccccn2c(=O)c1CCN1CCC(C(=O)c2ccc(F)cc2)CC1 | inactive
50 | C=CCOC(=O)/C=C\C(=O)OCC=C | inactive
51 | C[C@@H]1C[C@H]2[C@@H]3CCC4=CC(=O)C=C[C@]4(C)[C@@]3(F)[C@@H](O)C[C@]2(C)[C@H]1C(=O)CO | inactive
52 | Cc1oc(C)c(C(=O)Nc2ccccc2)c1C | inactive
53 | CCCCCCCCSCCO | inactive
54 | O=C(CCCCCCC(=O)Nc1ccccc1)NO | inactive
55 | NC(=O)Nc1ccc(Cl)c(Cl)c1 | inactive
56 | CCOC(=O)[C@@H](C)Oc1ccc(Oc2nc3ccc(Cl)cc3o2)cc1 | inactive
57 | CN(C)CCOC1=Cc2ccccc2Sc2ccc(Cl)cc21 | inactive
58 | CCCCC/C(=C\c1ccccc1)CO | inactive
59 | OC(CCCN1CCCCC1)(c1ccccc1)c1ccccc1 | inactive
60 | CC1CC(=O)NN=C1c1ccc(NCC(C)(C)NCC(O)COc2cc(Cl)ccc2C#N)cc1 (configuration not stated) | inactive
61 | O=C(c1ccc(O)cc1)c1ccc(Cl)cc1 | inactive
62 | CCOC(=N)CC(=O)OCC | 17.2 µM (active)
63 | COc1cc2c(N3CCN(C(=O)Nc4ccc(OC(C)C)cc4)CC3)ncnc2cc1OCCCN1CCCCC1 | inactive
64 | Cc1ccc(S)cc1 | inactive
65 | CCCCCCCC/C=C\CCCCCCCC(=O)OC(CO)CO | inactive
66 | O=C(CCCN1CCC(O)(c2ccc(Br)cc2)CC1)c1ccc(F)cc1 | inactive
67 | CCc1c2c(nc3ccc(OC(=O)N4CCC(N5CCCCC5)CC4)cc13)-c1cc3c(c(=O)n1C2)COC(=O)[C@]3(O)CC | inactive
